In PubChem BioAssay AID624125 (The Scripps Research Institute Molecular Screening Center, 2012) one finds inhibition data, which are given here for 87 molecules.

Screen size: about 360,000 compounds; about 2,600 (0.72%) were called active.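 How the source made its calls: active means inhibition above its plate's cutoff, the mean inhibition of sample wells plus 3 SD (cut at about 27% in these data); inactive means the rest.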 Many of the other results were omitted from the sample, so actives are more common in it than they were.

The target of the assay is Muscarinic acetylcholine receptor M4 (Homo sapiens) (UniProt P08173). The experiment in a line: human M4 muscarinic receptor antagonists, primary screen, CHO cells, Fluo-8 calcium fluorescence (AID 624125).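 Further: 0% = acetylcholine EC80 with DMSO and 100% = DMSO without agonist.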 The settings on record: CHO-hM4 cells, ACh EC80, Fluo-8 calcium fluorescence; at 3 µM; active compounds read high.
Muscarinic acetylcholine receptor M4 (Homo sapiens), sequence (P08173 whole entry, looked up): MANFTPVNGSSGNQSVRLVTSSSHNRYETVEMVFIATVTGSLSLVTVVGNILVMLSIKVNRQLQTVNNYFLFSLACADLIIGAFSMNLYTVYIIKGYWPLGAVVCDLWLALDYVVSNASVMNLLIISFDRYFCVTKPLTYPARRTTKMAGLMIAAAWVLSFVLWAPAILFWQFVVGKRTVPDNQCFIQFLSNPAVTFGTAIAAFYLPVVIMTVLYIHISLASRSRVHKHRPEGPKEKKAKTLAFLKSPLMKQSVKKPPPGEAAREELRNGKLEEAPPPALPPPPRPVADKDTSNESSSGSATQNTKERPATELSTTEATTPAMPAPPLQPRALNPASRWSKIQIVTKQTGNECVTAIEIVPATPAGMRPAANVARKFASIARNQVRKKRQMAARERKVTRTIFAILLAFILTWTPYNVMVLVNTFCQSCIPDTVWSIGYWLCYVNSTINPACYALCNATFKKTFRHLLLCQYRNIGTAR
For `COc1ccc(-c2cn(-c3ccc(C)cc3)c(=O)n2CC(=O)Nc2ccc(OC)c(OC)c2)cc1`, the inhibition is 4.43% (inactive).
As to `COc1nnc(-c2ccc(C)c(S(=O)(=O)N(C)C)c2)c2ccccc12`, the inhibition was 2.31% (inactive).
The same measure for `NS(=O)(=O)c1ccc(NC(=O)COC(=O)C2(c3ccc(F)cc3)CCCC2)cc1`: 1.71% (inactive).
`CN(O)C(=S)c1ccccc1`: the inhibition is 31.7% (active).
The value for `O=C(Cc1ccc(-n2c(=O)[nH]c3ccccc3c2=O)cc1)N1CCN(c2cccc(Cl)c2)CC1` was -5% (inactive); that for `Cc1cc2c(cc1C)N(Cc1ccccc1)C1=NCCCN12` was 10.6% (inactive); that for `CCCCN(C)c1ccc([N+](=O)[O-])cc1` was 12.1% (inactive).
In the case of `COC(=O)[C@]12CCCCC=C1N(Cc1ccccc1)C(=O)[C@H](CC(=O)NCc1ccc(C)o1)C2`, the inhibition is -11.9% (inactive).
Consider `Clc1cccc(Cl)c1Cn1nnc(-c2cccs2)n1`, for which the inhibition was -3.16% (inactive).
On to `COc1ccc(COC(=O)c2n[nH]c3ccccc23)cc1F`, for which the inhibition was 3.64% (inactive).
The value for `CCOC(=O)C1=CC[C@@H](c2ccccc2)N(S(=O)(=O)c2ccc(C)cc2)[C@H]1c1ccc(CC)cc1` was -16.5% (inactive); that for `COc1cccc(CC(=O)N2CCCC(CCC(=O)N3CCN(c4ccccn4)CC3)C2)c1` (configuration not stated) was -6.8% (inactive).
In the case of `O=C(NCC(c1cccs1)N1CCOCC1)c1cc(Cl)ccc1[N+](=O)[O-]` (configuration not stated), the inhibition was -29.6% (inactive).
The same measure for `COc1cc(/C=C2/SC(=S)N(Cc3ccccc3)C2=O)cc(OC)c1O`: 34.3% (active).
The same measure for `CN(C)Cc1ccccc1C1(O)c2ccccc2CSc2ccccc21` (configuration not stated): 22.2% (inactive); for `COC(=O)c1ccccc1Sc1c(/C=N/OCc2ccc(Cl)cc2)c(C(F)(F)F)nn1C`: -7.11% (inactive); for `Cc1cc(C)cc(C(=O)N(CCc2ccccc2)C2=CC3CCC(C2)N3C)c1` (configuration not stated): 2.44% (inactive).
As for `CN(C(=O)CSc1nnc(-c2ccc(C(C)(C)C)cc2)n1C)C1CCS(=O)(=O)C1` (configuration not stated), the inhibition was 0.43% (inactive).
In the case of `CCOc1cc(-c2noc(CCCC(=O)NC3CCCCC3)n2)ccc1OC`, the inhibition is -15.3% (inactive).
The same measure for `Nc1ccc(SCCN2C(=O)c3ccccc3C2=O)cc1`: 2.61% (inactive); for `CS(=O)(=O)N(Cc1ccc(Cl)cc1)c1ccc(C(=O)NCCSCc2ccco2)cc1`: 13.9% (inactive).
Take `COC(CNC(=O)c1ccc2c(c1)ncn2-c1cc(C)cc(C)c1)OC`: the inhibition is -0.94% (inactive).
Consider `CCOC(=O)N1CCN(C(=O)c2cn(C)c3ccc(S(=O)(=O)N(CC)CC)cc3c2=O)CC1`, for which the inhibition was -13.5% (inactive).
As to `CCCCCCCCCCOC(=O)Cn1c(COc2cccc(OC)c2)[n+](C)c2ccccc21`, the inhibition was 36% (active).
With `COCCN1C(=O)C(=O)/C(=C(/O)c2ccc(S(=O)(=O)N3CCCCC3)cc2)C1c1ccc(OC)c(OC)c1` (configuration not stated), the inhibition is -5.56% (inactive).
The same measure for `CCC(C)NCCOCCOc1ccc(Br)cc1C` (configuration not stated): 6.84% (inactive); for `CN(C)CCOC1c2ccccc2-c2ccccc21`: 3.09% (inactive); for `CC(C)CNC(=S)NC(=O)c1ccc(Cl)cc1`: -0.83% (inactive).
As to `ON=C1/C(=N\O)CC2(C/C1=N/O)OCCO2`, the inhibition was 10.7% (inactive).
Take `CN=C1C=C/C(=N/N=c2\ccn(O)cc2C)C=C1C`: the inhibition was 11.9% (inactive).
The same measure for `CC12CN(Cc3ccccc3)CC(C)(CN(Cc3ccccc3)C1)C2=NO`: 31.4% (active).
The value for `CCC(C(=O)OCCN(CC)CC)c1ccccc1` (configuration not stated) was 54.1% (active).
The value for `Cc1nn(CC(=O)NCC2CCCO2)c(=O)c2cc3ccccc3n12` (configuration not stated) was -2.94% (inactive).
Turning to `CCC(C(=O)Nc1ccc(C(C)C)cc1)c1ccccc1` (configuration not stated), the inhibition was 23.7% (inactive).
Turning to `CCc1cccc(NC(=O)COC(=O)c2cc(=O)c3ccccc3o2)c1`, the inhibition is -0.31% (inactive).
On to `O=C(CC1Oc2ccccc2NC1=O)NCCCN1CCN(Cc2ccccc2)CC1` (configuration not stated), for which the inhibition was -1.94% (inactive).
With `CCCC[C@@H]1CN=C(N)N1CCc1cc(C(F)(F)F)cc(C(F)(F)F)c1`, the inhibition is 31.9% (active).
The value for `CC(=O)N[C@@H](C)C(=O)N1CCC(n2nccc2NC(=O)CCCc2ccccc2)CC1` was -1.73% (inactive); that for `COc1ccc(Cl)cc1C=CC=NNC(=O)c1ccncc1` was -14.8% (inactive).
With `Cc1nc(N)c(Br)c(C)c1Br`, the inhibition was -2.18% (inactive).
The value for `OCCC1CN(Cc2cccc(O)c2)CCN1CCc1ccccc1` (configuration not stated) was -6.17% (inactive); that for `O=C(CN1CCc2ccccc21)NC(c1ccccc1)c1ccccc1` was -1.96% (inactive); that for `CCN1CCN(CC(=O)c2cc(OC)c(OC)c(OC)c2)CC1` was 3.39% (inactive).
For the molecule `C[C@H](NC(=O)c1nc[nH]c1C(=O)NCC(=O)OC(C)(C)C)C(=O)OCc1ccccc1`, the inhibition was 17.7% (inactive).
In the case of `COc1ccc(C(=O)NC2CC(C)(C)Cc3c2cnn3-c2ccccc2)c(OC)c1` (configuration not stated), the inhibition was -2.19% (inactive).
The value for `Cc1ccc(NC(=O)COC(=O)C2C3CC4OC(=O)C2C4C3)cc1Cl` (configuration not stated) was 15.9% (inactive).
As for `Cc1ccc(NC(=O)CN2CCc3ccccc3C2)cc1C`, the inhibition was 1.35% (inactive).
For `O=C(CSc1ccc(-c2ccc(-n3cccn3)cc2)nn1)Nc1ccc([N+](=O)[O-])cc1`, the inhibition is 101% (active).
The value for `CC(C)Cc1cc(C(=O)Nc2cc(Br)ccc2O)no1` was -14.2% (inactive); that for `CCN(CC(=O)Nc1ccc(NC(C)=O)cc1)C(=O)C1CC(=O)N(Cc2ccc(C)cc2)C1` (configuration not stated) was -10% (inactive); that for `CCC1C=C(c2ccccc2)C=CN=C1N(CC)CC` (configuration not stated) was 35% (active).
As for `O=C(NCc1ccc2c(c1)OCO2)C1CCCN(S(=O)(=O)c2cccs2)C1` (configuration not stated), the inhibition was -10.7% (inactive).
Take `CCc1ccccc1NC(=O)NCCN1CCCCC1`: the inhibition is 4.05% (inactive).
The same measure for `O=C(COc1ccc(F)cc1Br)NCC1COc2ccccc2O1` (configuration not stated): 3.31% (inactive); for `Cc1cc2cc(CNC(=O)c3ccc(S(=O)(=O)N4CCOCC4)cc3)ccc2[nH]1`: 28.9% (active).
The same measure for `COc1ccc(C(=O)OCC(=O)NCCCc2ccccc2)cc1OC`: 2.28% (inactive).
In the case of `CCN(CC)c1ccc(/C=N/NC(=O)c2cnccn2)c(O)c1`, the inhibition was 33.1% (active).
As to `CCc1cc(C(c2ccccc2OC)N2CCOCC2)c(NC(=O)c2ccccc2)s1` (configuration not stated), the inhibition was -6.12% (inactive).
Consider `CCOC(=O)c1cc(-c2ccccc2C)n(Cc2cc(C)no2)n1`, for which the inhibition was 4.03% (inactive).
`O=C(C1CCN(CC2CCCCC2)CC1)N1CCCC1`: the inhibition is -6.1% (inactive).
The same measure for `O=C(O)C(=Cc1ccccc1[N+](=O)[O-])c1ccccc1`: -15.2% (inactive); for `COc1ccc(N2CC(C(=O)NCCN3C(=O)S/C(=C\c4cccnc4)C3=O)CC2=O)c(OC)c1` (configuration not stated): -13.5% (inactive).
For `C=CCC(NC(=O)Cc1ccccc1)C(=O)NCCC` (configuration not stated), the inhibition is 0.03% (inactive).
`CN1CCN(C2Cc3ccc(Cl)cc3Sc3ccc(F)cc32)CC1` (configuration not stated): the inhibition is 38.1% (active).
For `CC(=O)Nc1ccccc1OC(C)C(=O)N1CCC(C)CC1` (configuration not stated), the inhibition was -7.56% (inactive).
The same measure for `N/C(=N\OC(=O)Nc1ccc(Cl)c(Cl)c1)c1ncc(C(F)(F)F)cc1Cl`: 27% (active).
The same measure for `COc1ccc(NC(=O)N(C)C[C@@H]2OCc3cn(nn3)CCCC(=O)N([C@H](C)CO)C[C@H]2C)c(OC)c1`: 8.28% (inactive); for `CCc1ccc(S(=O)(=O)NCC(O)COc2ccc(OC)cc2)cc1` (configuration not stated): -13% (inactive); for `CC(=O)c1c(C)[nH]c(C(=O)OCC(=O)Nc2c(C)cccc2C)c1C`: 4.68% (inactive).
Regarding `CC(=O)c1c(C)[nH]c(C(=O)COC(=O)c2cccc(S(=O)(=O)N(C)c3ccccc3)c2)c1C`, the inhibition was 54.5% (active).
`OCCC1CN(Cc2ccc3nsnc3c2)CCN1C1CCCCC1` (configuration not stated): the inhibition was 26.8% (active).
The same measure for `Cc1cccc(CSc2nnc(C)c(=O)n2N)c1`: -5.35% (inactive).
The same measure for `CN(C(=O)CSc1nnc(-c2ccc3c(c2)OCO3)o1)C1CCS(=O)(=O)C1` (configuration not stated): 0.5% (inactive); for `COc1ccc(C(C#N)N2N=C(C)CC2(C)C)cc1` (configuration not stated): -4.9% (inactive); for `Cc1sc2c(c1C)c(=O)n(-c1ccccc1)c(=O)n2CC(=O)NCC1CCCO1` (configuration not stated): 27.2% (active).
As for `Nc1nc(NCc2ccccc2)n(-c2ccccc2)n1`, the inhibition is -15.7% (inactive).
With `Cc1ccc(OCCCC(=O)N2CCOCC2)c(C)c1`, the inhibition was -1.8% (inactive).
`O=C1Nc2c(Br)cc(Br)cc2C1(O)N1CCOCC1` (configuration not stated): the inhibition was -12% (inactive).
In the case of `O=C(CC(NC(=O)c1ccccc1)c1ccccc1)Nc1ccc(F)c(F)c1` (configuration not stated), the inhibition is -4.69% (inactive).
The value for `Clc1cc(NC2CCCCC2)ncn1` was 98.6% (active).
`O=C(Nc1ccc2c(c1)OCCO2)C(C1CC1)N1CCC(Cc2ccccc2)CC1` (configuration not stated): the inhibition was 28.2% (active).
The same measure for `Cc1c(CN2CCCC(C(=O)c3cccc(Cl)c3)C2)c(=O)n(-c2ccccc2)n1C` (configuration not stated): 7.63% (inactive); for `Cc1ccc(C)c(NC2=NCC(=O)N2c2ccc3c(c2)OCCO3)c1`: 5.91% (inactive).
The same measure for `CCOC(=O)[C@H]1[C@H]2COc3ccccc3[C@@H]2N2C(=O)CN(Cc3ccccc3)C(=O)[C@@]12C`: -1.92% (inactive); for `C=CCNC(=S)/N=c1/ccccn1Cc1ccccc1`: 11.8% (inactive); for `COc1cccc(CC2(CO)CCN(Cc3cnc(-c4cccc(C)c4)nc3)CC2)c1`: 0.77% (inactive).
The same measure for `Cc1cc(OCCN2CCCC2)cc(C(C)C)c1`: 33% (active).
